# PubChem BioAssay AID777 (Sanford-Burnham Center for Chemical Genomics, 2007)
# In all, about 96,000 compounds went through this assay and about 19,000 (20%) were called active. A selection follows. Values without a mark were called inactive.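 The calls were made as follows: active = blocking of liver enzyme CYP2C9 beyond about 50% at 5 µM (limit read from the data); inactive = the rest.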
# Target: Cytochrome P450 2C9 (Homo sapiens) (UniProt P11712)
# Assay: blockers of cytochrome P450 2C9 activity – biochemical, luminescence, ADME assay, primary screen (AID 777)
# Conditions: CYP2C9 Supersomes, luciferin-H conversion, at 5 µM, active compounds read high
# Cytochrome P450 2C9 (Homo sapiens), sequence (P11712 whole entry, looked up): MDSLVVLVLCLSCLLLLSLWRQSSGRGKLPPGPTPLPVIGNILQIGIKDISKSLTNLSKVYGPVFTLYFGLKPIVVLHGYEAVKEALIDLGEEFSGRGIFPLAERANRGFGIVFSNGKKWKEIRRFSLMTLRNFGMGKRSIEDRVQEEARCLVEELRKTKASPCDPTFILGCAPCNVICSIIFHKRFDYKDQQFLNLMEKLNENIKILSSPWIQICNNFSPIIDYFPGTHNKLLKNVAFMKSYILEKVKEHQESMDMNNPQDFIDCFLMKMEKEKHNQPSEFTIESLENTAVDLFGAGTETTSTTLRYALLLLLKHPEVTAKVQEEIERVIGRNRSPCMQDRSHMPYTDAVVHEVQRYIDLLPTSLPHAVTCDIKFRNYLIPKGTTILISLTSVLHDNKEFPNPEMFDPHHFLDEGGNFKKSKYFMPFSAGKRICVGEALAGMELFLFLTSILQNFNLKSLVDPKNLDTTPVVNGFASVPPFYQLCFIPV
row,Compound,inhibition
1,O=C(NCCSc1ccccc1)c1ccco1,-18.4%
2,CCc1ccc(-c2nnn(Cc3nn[nH]n3)n2)cc1,23.5%
3,N#CCCN1CCN(S(=O)(=O)c2ccc(S(=O)(=O)NC3CCCCC3)cc2)CC1,58% (active)
4,CCc1ccccc1NC(=O)/C(=C/c1ccccc1)c1ccccc1,16.4%
5,Cc1ccccc1CSc1nnc(-c2ccccn2)n1N,-28.8%
6,Cn1c(=O)cc(OCCCC(=O)N2CCN(Cc3ccc4c(c3)OCO4)CC2)c2ccccc21,9.3%
7,NC(=O)COc1ccc(/C=N/NC(=O)C2CCCN2S(=O)(=O)c2ccc(Cl)cc2)cc1 (configuration not stated),67.3% (active)
8,Cc1ccccc1NC(=O)c1ccccc1NS(=O)(=O)c1cccc2cccnc12,45.1%
9,COc1ccc(COC(=O)c2n[nH]c3ccccc23)cc1F,54.1% (active)
10,O=C(/C=C/c1ccc(Cl)cc1Cl)NCc1ccco1,-2.5%
11,O=c1c2ccccc2nc(N/N=C/c2ccccc2)n1O,-1.4%
12,CC(C)c1ccc(N2CCN(C(=O)c3ccccc3NC(=O)/C=C(\C(=O)O)c3ccccc3)CC2)cc1,18%
13,Cn1c(=O)c2c(nc(SCC(=O)Nc3ccccc3N3CCCCC3)n2C)n(C)c1=O,93.9% (active)
14,O=C1NC(c2ccncc2)Nc2sc3c(c21)CCCC3 (configuration not stated),49.1%
15,Cc1c(NC(=O)/C=C/C(=O)O)cccc1[N+](=O)[O-],-2.8%
16,Cc1cc(-c2ccc(/C=N/n3cnnc3)o2)c([N+](=O)[O-])cc1C,50.5% (active)
17,CCN(Cc1cc2cc(C)ccc2[nH]c1=O)S(=O)(=O)c1ccccc1,5.9%
18,CCCOc1ccc(C2NC(=O)NC(c3ccccc3)=C2C(C)=O)cc1OCC (configuration not stated),37.3%
19,COC(=O)c1nc(NC(=O)c2ccc(Cl)cc2)n[nH]1,7.9%
20,CCn1c(SCC(=O)Nc2cccc(F)c2)nnc1-c1cc2cc(Br)ccc2o1,36%
21,O=C1c2ccccc2C(=O)N1CCC(c1ccccc1)c1ccco1 (configuration not stated),40.2%
22,CC(C)(C)NS(=O)(=O)CC12CCC(CC1=O)C2(C)C (configuration not stated),24%
23,CN1CCCc2cc(C#N)c(=O)[nH]c21,45.5%
24,C=CCOc1ccc(C2/C(=C(\O)c3c(C)[nH]c(C(=O)OC)c3C)C(=O)C(=O)N2CCN(C)C)cc1 (configuration not stated),-6.1%
25,COc1ccc(-n2c(SCC(=O)NCc3cccs3)nnc2-c2ccoc2C)cc1,66.1% (active)
26,Cn1cc(S(=O)(=O)N2CCN(c3ccc(F)cc3)CC2)c(=O)n(C)c1=O,-8.1%

row,Compound,inhibition
1,COc1ccccc1CNC(=O)CCCn1c(=O)c2ccccc2n(CC(=O)NC2CCCC2)c1=O,44.7%
2,CCCC(=O)C1=C(N(C)c2ccccc2)CC(C)(C)C(C(=O)OC)C1=O (configuration not stated),13.7%
3,CN(C)C(=O)c1cc(Br)ccc1Cl,-6.9%
4,COc1ccc(OC)c(NC(=O)CSc2nc3cccnc3n2C)c1,7.6%
5,Cc1cc2c(=O)n(C)c(SCC(=O)c3cc4ccccc4o3)nc2s1,95.9% (active)
6,CC(C)(CCl)C(=O)Nc1ccc(Sc2ccc(F)cc2)cc1,84.9% (active)
7,O=C(O)c1ccc(COCC(F)(F)F)cc1,-1.6%
8,Oc1c(C=Nc2cccc3nsnc23)ccc2ccccc12,-15.3%
9,Cn1c(=O)n(C)c2cc(/C=N/NC(=O)c3cccc(Br)c3)ccc21,-21.3%
10,O=C(O)c1ccc(NS(=O)(=O)c2cccc3nsnc23)cc1,-5.5%
11,Cc1cccc(OCc2nnc(SCc3nc4cc(C(F)(F)F)ccc4c(=O)[nH]3)o2)c1,33%
12,Cc1ccc(S(=O)(=O)N2CC(=O)Nc3ccccc32)cc1C,-50.4%
13,CCN1C(=O)/C(=C2/Sc3ccccc3N2CCCS(=O)(=O)O)SC1=S,7%
14,Cc1nc(N2CCCC2C(=O)O)c2oc3ccccc3c2n1 (configuration not stated),-6.6%
15,CCc1nnc(NC(=O)CSc2nnc(COc3ccc(C#N)cc3)n2-c2ccccc2)s1,30.3%
16,O=C(NCc1ccccc1Cl)c1csc2c1CCCCC2,-153%
17,O=C(Nc1sc2c(c1-c1nc3ccccc3[nH]1)CCCC2)C1CC1,40.5%
18,Cc1cc(-n2nc(C)cc2C)n2nc(C)c(-c3ccccc3)c2n1,25.1%
19,CC(CN1CCCCC1)OC(=O)c1ccccc1Cl (configuration not stated),9.2%
20,CCC(C)Sc1nnc(-c2c[nH]c3ccccc23)n1CCOC (configuration not stated),-4.5%
21,CC(O)CN(Cc1ccc(Cl)cc1)CC(C)O (configuration not stated),-2.8%
22,COc1ccccc1N1CCN(C(=O)c2ccc(S(=O)(=O)N3CCCCC3)cc2)CC1,45.8%
23,CCCc1nc(-c2ccccc2O)n(-c2ccccc2)n1,-16.7%
24,CCOC(=O)C1CCCN(C(=O)c2sc3nc(C)nc(N4CCOCC4)c3c2C)C1 (configuration not stated),23.1%
25,Cc1c2cnn(-c3ccccc3)c(=O)c2c(C)n1CCCC(=O)N1CCN(C)CC1,-0.9%
26,Cc1ccc(F)cc1NC(=O)c1ccc2c(c1)OCO2,5.7%

row,Compound,inhibition
1,O=C(Cn1cnc2c(cnn2-c2ccccc2)c1=O)NCc1ccccc1,-7.3%
2,CC(=O)c1ccc2c(ccc3ccccc32)c1,40.7%
3,CCOC(=O)c1cn(CC(=O)Nc2ccc(C(C)C)cc2)nn1,17.6%
4,O=C(N/N=C/C=C/c1ccccc1)C1CC1(c1ccccc1)c1ccccc1 (configuration not stated),99.5% (active)
5,Cc1c(NC(=O)CSc2cccc3cccnc23)c(=O)n(-c2ccccc2)n1C,-25.5%
6,COc1ccc2c(c1)OC(O)(C(F)(F)C(F)F)CC2=O (configuration not stated),78.5% (active)
7,CCOc1ccc(Cn2c(SCCCCC#N)nc3c2c(=O)n(C)c(=O)n3C)cc1OCC,31.1%
8,CSc1nc(C)cc(SC(C(C)=O)C(=O)Nc2ccccc2)n1 (configuration not stated),65.3% (active)
9,CCNC(=O)c1sccc1-n1cccc1,16.1%
10,Cc1ccc2cc(CCNC(=O)c3c(-c4ccccc4Cl)noc3C)c(=O)[nH]c2c1,93.8% (active)
11,C=C(C)COc1ccc(-c2n[nH]c(C)c2-c2ccccc2)c(O)c1,26.2%
12,Cc1ccc2c(c1)-c1c(ssc1=S)C(C)(C)N2C(=O)CN1C(=O)c2ccccc2C1=O,80.6% (active)
13,CCOC(=O)c1c(C)[nH]c(C)c1C(=O)CSc1nc(N)cc(N)n1,-35.6%
14,CCCOC(=O)C1=C(C)NC2=C(C(=O)C(C(=O)OC)C(C)C2)C1c1ccc(N(C)C)cc1 (configuration not stated),18.1%
15,COc1ccccc1C1C2=C(COC2=O)Nc2cc3c(cc21)OCO3 (configuration not stated),28.2%
16,CCOC(=O)/C(C#N)=C/c1ccc(OCC(=O)Nc2ccccc2)c(OC)c1,14.7%
17,CCOc1cccc(NC(=O)CC#N)c1,-19.3%
18,CCOC(=O)c1c(NC(=O)c2ccc(N3CCOCC3)c([N+](=O)[O-])c2)sc(C)c1C,7.5%
19,Cc1ccc(C(=O)O)cc1S(=O)(=O)NCC1CCCO1 (configuration not stated),5.8%
20,Cc1nn(C)c(Oc2ccc(Cl)cc2)c1C=O,0%
21,Cc1ccc(-c2nnc(-c3ccc(NC(=O)c4cccs4)cc3)o2)cc1,56.4% (active)
22,CCCc1nc(SCC(=O)Nc2ccccc2OC)c2c(=O)n(C)c(=O)n(C)c2n1,70.3% (active)
23,O=C(CNC(=O)c1ccc(Cl)cc1Cl)NCC(=O)Nc1ccccc1N1CCOCC1,57.6% (active)
24,COC(=O)c1nc(NC(=O)c2ccccc2)n[nH]1,0.3%
25,CCCn1c(SCC(=O)N2CCc3ccccc32)nnc1-c1ccncc1,45.9%
26,Cc1ccc(S(=O)(=O)Cn2nnnc2CN2CCN(Cc3ccc4c(c3)OCO4)CC2)cc1,29.7%

row,Compound,inhibition
1,CC/C(C)=N/Nc1nc2sc3c(c2c(=O)[nH]1)CC(C)(C)OC3,30.9%
2,O=C(CCCN1C(=O)CCC1=O)Nc1ccc(Cl)c(C(F)(F)F)c1,-25.8%
3,CCc1c(C)sc(NC(=O)c2ccc(Br)o2)c1C(=O)OC,-40.5%
4,Cc1ccc(C)c(NC(=O)c2ccc(OC(=O)c3ccco3)cc2)c1,-24%
5,CCc1ccc2oc(-c3ccc(N)cc3)nc2c1,-59.8%
6,Cc1ccc(-c2ccnc3nc(Sc4ncc(C(F)(F)F)cc4Cl)nn23)cc1,9.8%
7,Cc1occc1C(=O)NNC(=S)NCC(C)C,12.4%
8,O=C(Nc1ccccc1)c1ccc2c(c1)OCO2,9.7%
9,COc1ccc(CCNC(=O)CSc2nnc(CNC(=O)c3cccs3)o2)cc1OC,17.8%
10,CC1(C)CC(=O)C=C(NCCCNC2CCCCC2)C1,1%
11,Cc1cc(NC(=O)CCC(=O)N(c2cccc(F)c2)C(C(=O)NC2CCCC2)c2ccncc2)no1 (configuration not stated),77.9% (active)
12,O=C(CC(Cc1ccccc1)C(=O)O)NCCc1ccc2c(c1)OCO2 (configuration not stated),75.5% (active)
13,COc1ccc(Cl)cc1C(=O)NCC#N,-80.7%
14,CCCCN=C1N/C(=C\c2ccco2)C(=O)N1c1ccccc1,2.2%
15,COC(=O)c1cccc(NC(=O)CSc2nc(C)cc(=O)[nH]2)c1,42.6%
16,CCCCC(=O)N/N=C(\C)CC(=O)Nc1cc(Cl)ccc1OC,-51.9%
17,COc1cc(OC)cc(C(=O)NC2CCN(C(=O)N3c4ccccc4Sc4ccccc43)CC2)c1,41.4%
18,O=S(=O)(NCc1ccccc1Cl)c1cnc[nH]1,28.8%
19,Cc1cnc(NC(=O)CSc2nnc(C)s2)s1,8.4%
20,O=C(/C=C/c1cccs1)c1cc(Cl)ccc1OC(=O)N1CCOCC1,28.1%
21,c1ccc(-n2nnnc2N2CCOCC2)cc1,-5.9%
22,COc1ccc(C(C#N)Nc2ccc(C)cc2)cc1 (configuration not stated),-0.6%
23,CCC(=O)N1c2ccc(S(=O)(=O)CCC(=O)N3CCN(c4ccccc4)CC3)cc2CC1C (configuration not stated),49%
24,Cc1ccsc1CNn1cnnc1SCc1ccccc1F,13.9%
